# Results filed as inconclusive are left out. A number with no mark means an inactive call. Activity calls are given as the source filed them. Calls follow the shape of the dose curve; as a rule, active = well fitted inhibition curve with a large enough effect; inconclusive = small, poorly fitted or top-dose-only effect; inactive = flat fitted curve, though single readings scatter.
# Legend:
# Test in all cases: Cytotoxic Profiling of Annotated Libraries Using Quantitative High-Throughput Screening (AID 1296008); also: nearly all actives have a fitted effect of over 60% in size
# Settings in all cases: Five cell lines viability, CellTiter-Glo ATP luminescence, 48-72 h; max response: active compounds read low
# HaCat = system: HaCat
# Outline: (§1)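 Cells exposed to compounds for 48 or 72 hr at 37 degrees Celsius. Viability read as ATP-coupled luminescence with CellTiter-Glo after 10 min at room temperature.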
# KB-3-1 = system: KB-3-1
# Outline: as §1
# NIH3T3 = system: NIH3T3
# Outline: as §1
# % is scaled to controls: 0 for no effect and ±100 for the full control effect; potency is read from the fitted curve at half-maximal effect.
compound,measurement,setting,value
C[C@@H](O)[C@H](NC(=O)c1ccc(C#Cc2ccc(CN3CCOCC3)cc2)cc1)C(=O)NO,max response,HaCat,-21.7%
same,outcome,KB-3-1,inactive
same,max response,NIH3T3,3.18%
C/C=C(/COC(=O)/C(C)=C/C)C(=O)OC(CC)c1ccc(OC)c(OC)c1 (stereo not given),max response,HaCat,3.4%
same,max response,KB-3-1,9.77%
same,max response,NIH3T3,1.56%
CC(C)=CC/C=C(\C)[C@H]1CC[C@]2(C)[C@@H]1[C@H](O)C[C@@H]1[C@@]3(C)CC[C@H](O)C(C)(C)[C@@H]3[C@@H](O[C@@H]3O[C@H](CO)[C@@H](O)[C@H](O)[C@H]3O)C[C@]12C,max response,HaCat,4.08%
same,outcome,KB-3-1,inactive
same,max response,NIH3T3,-21.6%
OC/C=C/C=C/[C@H]1Cc2cc(O)cc(O)c2O1,max response,HaCat,-12.2%
same,max response,KB-3-1,6.07%
same,max response,NIH3T3,1.57%
C[C@H]1CC[C@@H]2N(C1)C[C@@H]1[C@H]([C@@H](O)[C@H](O)[C@]3(O)[C@H]1C[C@@]14OC5(O)[C@@H](C[C@@H](O)[C@@H]31)[C@]4(C)CC[C@@H]5O)[C@]2(C)O,max response,HaCat,-17.6%
same,outcome,KB-3-1,inactive
same,max response,NIH3T3,0.156%
NC(=O)c1csc(C2OC(CO)C(O)C2O)n1 (stereo not given),max response,HaCat,2.41%
same,outcome,KB-3-1,inactive
same,max response,NIH3T3,-7.35%
CCOc1ccc(S(=O)(=O)n2c(C)nc3ccccc32)cc1,max response,HaCat,-31.1%
same,max response,KB-3-1,-3.74%
same,max response,NIH3T3,-7.13%
OC[C@H]1O[C@@H](OCCc2ccccc2)[C@H](O[C@@H]2OC[C@](O)(CO)[C@H]2O)[C@@H](O)[C@@H]1O,max response,HaCat,0.135%
same,outcome,KB-3-1,inactive
same,max response,NIH3T3,1.81%
COC(=O)c1ccccc1O[C@@H]1O[C@H](CO)[C@@H](O)[C@H](O)[C@H]1O[C@@H]1O[C@@H](C)[C@H](O)[C@@H](O)[C@H]1O,max response,HaCat,-1.51%
same,max response,KB-3-1,3.4%
same,max response,NIH3T3,0.854%
C=C1CCC2C(C)(C(=O)OC)CCCC2(C)C1CCC(C)CC(=O)O (stereo not given),max response,HaCat,-22.8%
same,max response,KB-3-1,0.0997%
same,max response,NIH3T3,2.98%
C/C=C/C1=CC2=C(CO1)C(=O)C(C)(O)C(OC(=O)c1c(C)cc(OC)cc1O)C2 (stereo not given),outcome,HaCat,inactive
same,max response,KB-3-1,3.88%
same,max response,NIH3T3,-6.89%
CC(=O)NC1C(OC(C)(C)C2CCC3(C)C=C(C4CCC5C4(C)CC(O)C4OC(C(C)(C)O)CCC45C)CCC3O2)OC(CO)C(O)C1O (stereo not given),max response,HaCat,3.68%
same,max response,KB-3-1,-23.5%
same,max response,NIH3T3,-10.4%
O=C(NCc1ccc(F)cc1)C(=O)c1c[nH]c2ccccc12,max response,HaCat,-19.7%
same,max response,KB-3-1,-9.55%
same,max response,NIH3T3,-16.4%
C=C1C(OC(=O)/C(C)=C\C)[C@@]23CCC4[C@@](C)(CCC[C@@]4(C)C(=O)O)C2CC[C@H]1C3OC(C)=O (stereo not given in full),max response,HaCat,4.6%
same,max response,KB-3-1,5.82%
same,max response,NIH3T3,1.34%
COc1c/c(=C2\C=c3ccccc3=N2)[nH]/c1=C\c1[nH]c(C)cc1C,Potency,HaCat,4.11 µM (active)
same,Potency,KB-3-1,2.31 µM (active)
same,Potency,NIH3T3,6.51 µM (active)
COC(=O)C1=CO[C@@H](O[C@@H]2O[C@H](CO)[C@@H](O)[C@H](O)[C@H]2O)[C@H]2[C@@H]1CC(OC)O[C@@H]2C (stereo not given in full),max response,HaCat,-16.4%
same,max response,KB-3-1,3.52%
same,max response,NIH3T3,-1.67%
CC(=O)N1CCc2ccc(O)c(OC3OC(COC4OCC(O)(CO)C4O)C(O)C(O)C3O)c2C1Cc1ccc(O)cc1 (stereo not given),max response,HaCat,-0.476%
same,max response,KB-3-1,3.16%
same,max response,NIH3T3,-4.18%
N#Cc1cnc2cnc(NCc3cccnc3)cc2c1Nc1ccc(F)c(Cl)c1,Potency,HaCat,20.6 µM (active)
same,max response,KB-3-1,-15.8%
same,max response,NIH3T3,-8.77%
O=C(O)COCCN1CCN([C@H](c2ccccc2)c2ccc(Cl)cc2)CC1,max response,HaCat,-30.6%
same,max response,KB-3-1,0.104%
same,max response,NIH3T3,0.14%
O=C1Nc2ccccc2C(O)(c2ccccc2)C1O (stereo not given),max response,HaCat,-18.6%
same,max response,KB-3-1,2.02%
same,max response,NIH3T3,-2.57%
CC1(C)CC[C@]2(C(=O)O[C@@H]3O[C@H](CO[C@@H]4O[C@H](CO)[C@@H](O)[C@H](O)[C@H]4O[C@@H]4O[C@H](CO)[C@H](O)[C@H](O)[C@H]4O)[C@@H](O)[C@H](O[C@@H]4O[C@H](CO)[C@@H](O)[C@H](O)[C@H]4O)[C@H]3O)CC[C@]3(C)C(=CCC4[C@@]5(C)CC[C@H](O[C@@H]6OC[C@@H](O)[C@H](O)[C@H]6O)[C@@](C)(C(=O)O)C5CC[C@]43C)[C@@H]2C1 (stereo not given in full),max response,HaCat,-16.1%
same,max response,KB-3-1,4.92%
same,max response,NIH3T3,1%
Cn1c2ccc(F)cc2c2c(C(=O)N3CCCC3)cn(-c3ccccc3)c(=O)c21,max response,HaCat,-0.557%
same,outcome,KB-3-1,inactive
same,max response,NIH3T3,-3.48%
CC(C)=CCC/C(C)=C/CO[C@@H]1O[C@H](CO)[C@@H](O)[C@H](O)[C@H]1O,outcome,HaCat,inactive
same,outcome,KB-3-1,inactive
same,max response,NIH3T3,-9.17%
C[C@@H]1C(=O)OC[C@H]2C(C(=O)O)=C[C@@H]3CC(C)(C)C[C@]312,max response,HaCat,3.35%
same,max response,KB-3-1,5.81%
same,max response,NIH3T3,4.19%
CC(C)(O[C@@H]1O[C@H](CO)[C@@H](O)[C@H](O)[C@H]1O)C(OC(=O)/C=C\c1ccc(O)cc1)C(=O)OCc1ccc(O[C@@H]2O[C@H](CO)[C@@H](O)[C@H](O)[C@H]2O)cc1 (stereo not given in full),max response,HaCat,-19.6%
same,outcome,KB-3-1,inactive
same,max response,NIH3T3,-27.1%
COc1ccc2c(OC)c3ccoc3nc2c1OC,max response,HaCat,-7.51%
same,max response,KB-3-1,4.27%
same,max response,NIH3T3,-9.34%
COc1ccc(C(O)C(C)OC2OC(CO)C(O)C(O)C2O)cc1 (stereo not given),max response,HaCat,1.16%
same,outcome,KB-3-1,inactive
same,max response,NIH3T3,-2.23%
CC1=CC(=O)C2C(C)(C)CCC[C@]2(C)[C@H]1CO (stereo not given in full),max response,HaCat,-11.3%
same,max response,KB-3-1,2.57%
same,max response,NIH3T3,2%
Cc1c(F)cc(C(=O)NC2CC2)cc1-c1c(F)cn2c(C(C)(C)C)nnc2c1F,max response,HaCat,-0.453%
same,max response,KB-3-1,-2.87%
same,max response,NIH3T3,-8.04%
CC1(C)CC[C@]2(C(=O)O[C@@H]3O[C@H](CO)[C@@H](O)[C@H](O)[C@H]3O)CC[C@]3(C)C(=CCC4[C@@]5(C)C[C@@H](O)[C@H](O)[C@@](C)(CO)C5CC[C@]43C)C2[C@@H]1O (stereo not given in full),max response,HaCat,-9.78%
same,outcome,KB-3-1,inactive
same,max response,NIH3T3,2.98%
Cc1cc2c(c(=O)[nH]1)OC(C(O)CC(C)C)O2 (stereo not given),max response,HaCat,-1.41%
same,max response,KB-3-1,-1.2%
same,max response,NIH3T3,-0.186%
C=C1C(=O)O[C@@H]2C[C@H](C)[C@@]3(O)C=C(C(C)=O)[C@]4(CC3C[C@H]12)C(=O)O[C@H]1C[C@@H](C)C(CCC(C)=O)=CC[C@H]14 (stereo not given in full),max response,HaCat,-0.117%
same,outcome,KB-3-1,inactive
same,max response,NIH3T3,-0.126%
CC(=O)O[C@@H](CO[C@@H]1O[C@H](CO)[C@H](O)[C@H](O)[C@H]1O)[C@]1(C)C=C2CC[C@@H]3C(C)(C)[C@@H](O)CC[C@@]3(C)[C@@H]2CC1,max response,HaCat,2.2%
same,max response,KB-3-1,2.92%
same,max response,NIH3T3,4.41%
C[C@@H]1O[C@@H](O[C@H]2[C@H](OC(=O)[C@]34CCC(C)(C)C[C@H]3C3=CCC5[C@@]6(C)C[C@H](O)[C@H](O[C@@H]7O[C@H](CO)[C@@H](O[C@H]8OC[C@](O)(CO)[C@H]8O)[C@H](O)[C@H]7O)[C@@](C)(CO)C6[C@H](O)C[C@@]5(C)[C@]3(C)C[C@H]4O)OC[C@H](O)[C@@H]2O)[C@H](O)[C@H](O)[C@H]1O[C@@H]1OC[C@@H](O)[C@H](O[C@@H]2OC[C@](O)(CO)[C@H]2O)[C@H]1O (stereo not given in full),max response,HaCat,-7.37%
same,max response,KB-3-1,8.08%
same,max response,NIH3T3,-0.781%
C[C@]1(CO)CCC[C@]2(C)C3=C(CCC12)COC3 (stereo not given in full),max response,HaCat,-11.9%
same,max response,KB-3-1,5.06%
same,max response,NIH3T3,4.03%
NC(=O)c1cccc(-c2cc(OC(=O)NC3CCCCC3)ccc2O)c1,max response,HaCat,4.07%
same,max response,KB-3-1,-19.2%
same,max response,NIH3T3,-3.22%
CC(=O)OC[C@H]1O[C@H](O[C@]2(CO)O[C@H](CO)[C@@H](OC(=O)/C=C/c3ccccc3)[C@@H]2O)[C@H](O)[C@@H](O)[C@@H]1O,max response,HaCat,-2.48%
same,outcome,KB-3-1,inactive
same,max response,NIH3T3,-0.33%
CCOC(=O)C(CCc1ccccc1)NC1CSC(c2cccs2)CN(CC(=O)O)C1=O (stereo not given),max response,HaCat,1.02%
same,outcome,KB-3-1,inactive
same,max response,NIH3T3,-0.887%
COc1ccc(CCC(=O)c2c(O)cc(O)cc2O[C@@H]2O[C@H](CO)[C@@H](O)[C@H](O)[C@H]2O)cc1,max response,HaCat,-11.7%
same,max response,KB-3-1,8.59%
same,max response,NIH3T3,-8.41%
COc1cc(C)c(C(=O)O[C@H]2[C@@H](OC(C)=O)[C@H](n3ccc(=O)[nH]c3=O)O[C@@H]2CO)c(OC)c1,max response,HaCat,-9.32%
same,max response,KB-3-1,0.943%
same,max response,NIH3T3,-14.4%
Cc1cc(N2CCN([C@@H]3CN[C@H](C(=O)N4CCSC4)C3)CC2)n(-c2ccccc2)n1,max response,HaCat,-10.6%
same,max response,KB-3-1,-12.3%
same,max response,NIH3T3,-22.8%
CC(=O)O[C@@H]1CC(C)=C2[C@H]1[C@H](C)CC[C@H]2/C=C(\C)C(=O)O,max response,HaCat,-15.4%
same,max response,KB-3-1,7.61%
same,max response,NIH3T3,-9.33%
O=C1OCC(c2ccccc2)=C1Cc1ccccc1,max response,HaCat,-5.17%
same,max response,KB-3-1,-0.0133%
same,max response,NIH3T3,-8.21%
C=C(C)C1CC[C@]2(C(=O)O)CC[C@]3(C(=O)O)[C@H](CCC4[C@@]5(C)CC[C@H](O)C(C)(C)C5CC[C@]43C)C12 (stereo not given in full),max response,HaCat,-4.71%
same,max response,KB-3-1,-4.13%
same,max response,NIH3T3,-12.2%
CC(C)(F)C[C@@H](N[C@@H](c1ccc(-c2ccc(S(C)(=O)=O)cc2)cc1)C(F)(F)F)C(=O)NC1(C#N)CC1,max response,HaCat,-33%
same,outcome,KB-3-1,inactive
same,max response,NIH3T3,-4.72%
